In PubChem BioAssay AID504444 (National Center for Advancing Translational Sciences (NCATS), 2011) one finds Potency and activity change, negative = inhibition data, which are given here for 62 compounds.

Each structure is given as a SMILES string. The campaign covered roughly 360,000 compounds. About 7,500 (2.1%) were called active. Where a call stands in place of a potency, no number is given. Inconclusive results (about 20%) are left out. Many of the other results were omitted from the sample, so actives are more common in it than they were. A number with no mark means an inactive call. Calls follow the shape of the dose curve; as a rule, active = well fitted inhibition curve with a large enough effect; inconclusive = small, poorly fitted or top-dose-only effect, or effect the other way; inactive = flat fitted curve, though single readings scatter.
Potency is read from the fitted curve at half-maximal effect.

This assay can be described thus: Nrf2 qHTS screen for inhibitors. Also: nearly all actives have a fitted effect of over 60% in size. The note with it: A549 ARE-Fluc reporter, luciferase luminescence, 18-24 h; series mostly up to 46 µM. A digest of the protocol: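 A549 ARE_Fluc cells (5000/well, 5% FBS OPTI-MEM) pre-incubated 2 h, then treated with compounds 18-24 h at 37C/5% CO2 in concentration-response. CellTiter-Fluor viability read first; BugLite luciferase luminescence after 15 min at room temperature gives Nrf2 activity.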
Background: Quantitative high-throughput screening tests each substance at several concentrations.
Take `CCN(CC)S(=O)(=O)c1ccc(C(=O)N=c2sc3cccc(OC)c3n2C)cc1`: the Potency entry is “inactive”.
On the same count and under the same terms, as for `CCCCOc1ccc(CN2C(=O)C(=O)c3cc(Br)cc(C)c32)cc1OC`, the entry is “inactive”; as for `CCOC(=O)C1=C(CN2CCc3ccccc32)NC(=O)NC1c1cccc([N+](=O)[O-])c1` (configuration not stated), “inactive”; as for `COc1ccc(CNC(=O)CSCc2nc(-c3ccccc3F)oc2C)cc1`, “inactive”.
The same measure, in the same setting: under `O=[N+]([O-])c1cc(S(=O)(=O)Nc2cccc(Cl)c2)ccc1N=Nc1c(O)[nH]c2ccccc12` stands 20.6 µM (active).
Turning to `CCOC(=O)N1CCN(C(=O)COc2ccc(Cl)cc2C)CC1`, the Potency entry was “inactive”.
On the same count and under the same terms, under `O=C(CN1C(=O)COc2ccc(S(=O)(=O)N3CCCCCC3)cc21)N1CCN(c2cccc(C(F)(F)F)c2)CC1` stands “inactive”.
`O=C(Nc1c(Br)cc2c(c1Br)Cc1cc([N+](=O)[O-])ccc1-2)C(Cl)Cl`: the Potency entry is “inactive”.
In the case of `Cc1cc(-c2ccc(C)c(S(=O)(=O)NCCCN(Cc3ccccc3)C(C)C)c2)on1`, the Potency entry is “inactive”.
Take `Cc1ccc(O)c(NC(=O)CCS(=O)(=O)c2nc(-c3ccc4c(c3)OCO4)cc(C(F)(F)F)n2)c1`: the activity change, negative = inhibition was 8.08% [at 9.27 µM].
With `N#C/C(=C\C1=C(N2CCOCC2)C(=C\c2ccccc2)/CC1)C(=O)Nc1ccccc1F`, the Potency result was “inactive”.
Still for that read-out and setting: as for `Cc1cc(-c2ccc(C)c(S(=O)(=O)Nc3ccc(S(N)(=O)=O)cc3)c2)on1`, the entry is “inactive”; as for `CC(=O)c1ccc(NC(=O)CCc2nc(-c3ccc(C)cc3)no2)cc1`, “inactive”; as for `COc1ccc(C2Nc3ccc(NC(=O)COC(C)=O)cc3C(=O)N2Cc2ccccc2)cc1COc1ccc(NC(C)=O)cc1` (configuration not stated), “inactive”.
`Cc1ccc(SCC(=O)Nc2ccc3oc(-c4ccccc4F)nc3c2)cc1`: the Potency result was “inactive”.
Same read-out and setting: as for `COc1ccc2[nH]c3c(c2c1)CCN1C(=O)C(CC(=O)NCCCN(C)C)C[C@H](C(=O)N2CCOCC2)[C@@]31CCC1CCCC1` (some centres not stated), the entry is “inactive”; as for `Cc1cccc(CSc2nc3ccncc3n2Cc2ccc(C(=O)O)cc2)c1`, “inactive”; as for `Cc1ccc(-c2nc(CS(=O)(=O)CC(=O)NCc3ccccc3Cl)c(C)o2)cc1`, “inactive”.
On the same count and under the same terms, as for `CN(C)c1ccc(NC(=O)CSc2nc(-c3ccco3)cc(C(F)(F)F)n2)cc1`, the entry is “inactive”; as for `Cc1cccc(-n2c(SCC(N)=O)nc3c(c2=O)C2(CCCCC2)Cc2ccccc2-3)c1`, 20.6 µM (active); as for `CC1CCCCC1NC(=O)/C(C#N)=C/C=C/c1ccccc1[N+](=O)[O-]` (configuration not stated), 16.4 µM (active).
For the compound `C=CCn1c(=O)c2ccccc2n2c(SCC(=O)N3CCCc4ccccc43)nnc12`, the Potency result is “inactive”.
With `COc1ccc(-n2c(SC)nc3sc4c(c3c2=O)CCN(C(C)=O)C4)cc1`, the activity change, negative = inhibition is 1.06% [at 9.27 µM].
As for `CCC(C)(C)c1ccc(Oc2ccc(NC(=O)COC(=O)C3=COCCO3)cc2)cc1`, the Potency was 8.2 µM (active).
The same measure, in the same setting: as for `O=C(c1c(F)cccc1F)N1CCN(S(=O)(=O)c2ccc3c(c2)OCCO3)CC1`, the entry is “inactive”; as for `Cc1ccc(S(=O)(=O)N2CCN(C(=O)c3cccs3)CC2)cc1`, “inactive”.
The same measure, in the same setting: as for `COc1ccccc1CNC(=O)CCCCn1c(=O)c2ccccc2n(CC(=O)Nc2cc(Cl)ccc2C)c1=O`, the entry is “inactive”; as for `COc1ccc(C(=O)C[n+]2ccc(N)c(C)c2C)cc1`, 5.8 µM (active).
On to `Cc1ccc(Cl)cc1NC(=O)CCC(=O)N1CC(C)Sc2ccccc21` (configuration not stated), for which the Potency entry is “inactive”.
On the same count and under the same terms, as for `COc1ccc(S(=O)(=O)NCc2cccnc2)cc1NC(=O)c1ccc(C)cc1`, the entry is “inactive”; as for `Cc1ccc(CNC(=O)c2cc(-c3ccccc3C)n(CC3CC(c4cccc([N+](=O)[O-])c4)=NO3)n2)cc1` (configuration not stated), “inactive”; as for `Brc1nc2ncnc(NCc3ccco3)c2[nH]1`, “inactive”.
Still for that read-out and setting: under `CCOC(=O)c1c(-c2ccccc2)oc2cc(Br)c(O)c(C=O)c12` stands 20.6 µM (active).
The same measure, in the same setting: as for `O=C(CN1CCN(c2ccccn2)CC1)Nc1ccc(Br)cc1`, the entry is “inactive”.
Consider `Cn1c(=O)n(C)c2cc(NS(=O)(=O)c3ccc(F)cc3)ccc21`, for which the Potency entry was “inactive”.
Same read-out and setting: as for `CC(=O)Nc1ccc(-c2csc(NC(=O)Nc3ccccc3)n2)cc1`, the figure is 16.4 µM (active); as for `O=C(N/N=C/c1cccnc1)c1ccc(NC(=O)c2ccc(F)cc2)cc1`, “inactive”.
On the same count and under the same terms, as for `CC(=O)OCC(COC(C)=O)OC(C)=O`, the entry is “inactive”.
With `Cc1ccc(-c2nn(C(C)(C)C)c3ncnc(N)c23)cc1`, the Potency is 18.4 µM (active).
In the case of `COc1ccc(CCNC(=O)c2ccc(-n3c(C)cc4c3CCCC4)cc2)cc1OC`, the Potency entry is “inactive”.
On the same count and under the same terms, as for `COc1cc(F)c(S(=O)(=O)N2CCCN(S(=O)(=O)c3ccc(N)cc3)CC2)c(F)c1`, the entry is “inactive”; as for `CCN(CC)C(=O)[C@H]1C[C@H](CC(=O)NCC23CC4CC(CC(C4)C2)C3)C(=O)N2CCc3c([nH]c4cc(CCC(=O)N(C)C)ccc34)[C@]12C`, “inactive”.
With `O=C(Cc1ccc(NC(=O)C2CCCN(C(=O)CCc3ccccc3)C2)cc1)Nc1ccc(C(=O)N2CCOCC2)cc1` (configuration not stated), the Potency entry is “inactive”.
Take `Cc1nn(Cc2ccccc2)c2c1C(c1ccccc1)C(C#N)=C(N)O2` (configuration not stated): the Potency entry was “inactive”.
Take `CCn1cc(C(=O)OCC(=O)Nc2cc(C)cc(C)c2)c(=O)c2ccc(C)nc21`: the Potency entry is “inactive”.
In the case of `COc1ccc(NC(=O)c2cnc(NS(=O)(=O)c3ccccc3)nc2)cc1`, the Potency result is “inactive”.
Still for that read-out and setting: as for `CC(=O)c1cccc(Nc2ccc3cc(S(=O)(=O)N4CCC(C)CC4)ccc3n2)c1`, the figure is 20.6 µM (active); as for `O=C(c1ccc(Cl)c(S(=O)(=O)N2CCCCCC2)c1)N1CCN(c2ccc(O)cc2)CC1`, 23.1 µM (active); as for `Cc1cc(C)cc(C(=O)NC(CC(N)=O)c2ccc(N3CCC(N4CCCCC4)CC3)c([N+](=O)[O-])c2)c1` (configuration not stated), “inactive”.
The same measure, in the same setting: under `N#Cc1cc([N+](=O)[O-])ccc1Oc1cccc(/C=N/NC(=O)c2ccc(Cl)cc2)c1` stands 5.8 µM (active); under `CCc1cc2c(cc3c(=O)n(CC(=O)NCc4cccc(Cl)c4)nc(CC)n32)s1`, “inactive”; under `Cc1ccc(N=C2NC(=O)/C(=C/C=C/c3ccco3)S2)cc1C`, “inactive”.
As for `Cc1cccc(C)c1NC(=O)COC(=O)c1ccccc1O`, the Potency entry was “inactive”.
Same read-out and setting: under `Cc1ccc(C)c(N2CCN(C(=O)C3CCC(CNS(=O)(=O)c4cccs4)CC3)CC2)c1` (configuration not stated) stands 18.4 µM (active); under `NS(=O)(=O)c1ccc(NC(=O)CSc2nnc3c(n2)[nH]c2ccccc23)cc1`, “inactive”; under `COc1ccc(C2NCCCC2c2ccccc2)cc1` (configuration not stated), “inactive”.
Take `Cc1nc2nc(SCC(=O)N(Cc3ccccc3)C(C)C)nn2c(C)c1Cc1ccccc1Cl`: the activity change, negative = inhibition is 8.79% [at 9.27 µM].
On to `COc1ccc(S(=O)(=O)N(C)C[C@@H]2Oc3ccc(NC(=O)Nc4c(C)noc4C)cc3C(=O)N([C@H](C)CO)C[C@@H]2C)cc1`, for which the Potency result was “inactive”.
As to `O=C(NCC1CCCO1)c1ccc(S(=O)(=O)Nc2ccc(F)cc2)cc1` (configuration not stated), the Potency result is “inactive”.
Still for that read-out and setting: as for `C=CCN1C=C(C(=O)c2ccccc2)C(=O)CC1`, the entry is “inactive”; as for `Clc1ccc2c(c1)C1=C(C(c3ccncc3)O2)C(c2ccc(Br)cc2)n2ncnc2N1` (configuration not stated), 13 µM (active); as for `CC1(C)Cc2c(cnn2-c2cccc(F)c2)C(NC(=O)c2cc[n+]([O-])cc2)C1` (configuration not stated), “inactive”.
